Measurements taken from ChEMBL document CHEMBL3433997, “St. Jude Leishmania screening dataset” (2016).

target: Solute carrier family 2, facilitated glucose transporter member 1 (Homo sapiens) (UniProt P11166); experiment: ST_JUDE_LEISH: Cytotoxicity at 2uM final concentration against transgenic Leishmania Mexicana promastigotes LmGLUT1 that are glucose transport deficient and complemented with the human glucose transporter GLUT1. Activity is measured by DNA content using SYBR green in vitro; format: functional
Sequence (P11166 whole entry): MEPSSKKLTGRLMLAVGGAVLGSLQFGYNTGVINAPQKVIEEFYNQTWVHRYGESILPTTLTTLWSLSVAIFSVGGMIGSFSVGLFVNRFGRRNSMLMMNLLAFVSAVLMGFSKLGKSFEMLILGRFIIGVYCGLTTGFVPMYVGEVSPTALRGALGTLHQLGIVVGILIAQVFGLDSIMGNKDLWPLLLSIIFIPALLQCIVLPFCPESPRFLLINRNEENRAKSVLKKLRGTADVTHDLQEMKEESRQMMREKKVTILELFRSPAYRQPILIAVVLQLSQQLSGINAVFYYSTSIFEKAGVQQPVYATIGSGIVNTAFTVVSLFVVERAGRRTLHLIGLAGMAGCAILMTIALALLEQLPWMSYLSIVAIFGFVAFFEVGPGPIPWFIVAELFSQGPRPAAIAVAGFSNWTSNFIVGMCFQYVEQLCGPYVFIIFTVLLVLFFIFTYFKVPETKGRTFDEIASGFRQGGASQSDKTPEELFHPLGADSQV

| SMILES | inhibition [%] |
| --- | --- |
| O=C(Nc1ccccc1Br)N[C@@H]1CCN(c2ccnc3ccccc23)C1 | 4.02 |
| CCCCOC(=O)c1ccc(Nc2cc(C)nc3ccc(OC)cc23)cc1 | 14.7 |
| N#Cc1ccc(NC(=O)Nc2ccc3c(c2)CCN(C2CCC2)CC3)cc1 | 5.18 |
| CN(C)c1c(CNCCCCCCNCc2ccc3ccccc3c2N(C)C)ccc2ccccc12 | 8.79 |
| O=C(CSc1nccn1C1CCCCC1)Nc1cc(C(F)(F)F)ccc1Cl | 8.56 |
| CN1CCCC(CN2CCN(Cc3ccc(-c4cccc(-c5nc6ccccc6[nH]5)c4)cc3)CC2)C1 (centres undefined) | 3.67 |
| Cc1ccc(-c2cnc(N)c3cc(-c4ccnc(N)n4)ccc23)cc1 | -0.17 |
| COc1ccc2c(=NN=Cc3ccc(F)cc3)cc(C)[nH]c2c1 | 12.2 |
| O=C(Nc1ccc(SC(F)(F)F)cc1)Nc1ccnc2ccccc12 | -1.32 |
| CC(CNC(=O)[C@H]1CNCCN1C(=O)CCCc1ccccc1)c1ccccc1 (some centres undefined) | 0.97 |
| Nc1nccc2ccc(-c3cccc4ncccc34)cc12 | 1.74 |
| CCCCCn1c(Sc2ccc(C#N)c([N+](=O)[O-])c2)nnc1-c1ccccc1 | 8.41 |
| Cc1cnc(Nc2cccnc2)nc1Nc1ccccc1C(=O)NC(C)C | 1.01 |
| CN(C)CCOc1ccc(-c2cc(-c3ccnc(N)n3)c(-c3ccc(Cl)c(O)c3)o2)cc1 | 1.34 |
| C[C@@H](CNc1ccnc(Nc2ccc3[nH]c(=O)[nH]c3c2)n1)c1ccccc1 | -3.02 |
| Oc1cc(-c2nc(C3(CNCc4ccc(Cl)cc4)CCCCC3)[nH]c2-c2ccncc2)ccc1Cl | 4.11 |
| CCOc1ccc2ccccc2c1CNCCCCCCNCc1c(OCC)ccc2ccccc12 | 7.3 |
| CCCCN(CCCC)Cc1cc(Nc2ccnc3cc(Cl)ccc23)ccc1O | 4.85 |
| COc1ccccc1C(C)NCC(=O)Nc1cccc(C(=O)Nc2cccc(C(F)(F)F)c2)c1 (centres undefined) | 3.9 |
| Cc1nc(-c2cccc(Nc3nccc(NCC(O)c4ccccc4C)n3)c2)cs1 (centres undefined) | 2.79 |

| SMILES | inhibition [%] |
| --- | --- |
| CNC(=O)Cc1ccc(C(=O)Nc2cccc(-c3cccc(-c4nc5cc(C(F)(F)F)ccc5[nH]4)c3)c2)cc1 | -0.26 |
| Cc1cc(=NN=Cc2ccc(F)cc2)c2ccc(C(F)(F)F)cc2[nH]1 | 3 |
| COc1ccc2nccc([C@@H](O)CN3CCC(NCCNc4ccccn4)CC3)c2c1 | 8.79 |
| Clc1ccc(CNCCCCCCNCc2ccc(Cl)cc2)cc1 | -1.01 |
| CN(c1ncc(-c2cccc(CNCc3ccccc3O)c2)cn1)C1CCCCC1 | -1.25 |
| C=CCn1c(=N)n(CC(O)c2ccc(Cl)c(Cl)c2)c2ccccc21 (centres undefined) | 2.79 |
| Cc1ccc(Oc2ccccc2NC(=O)CCc2nc3ccccc3c(=O)[nH]2)cc1 | 0.1 |
| CN1CCN(c2ccc(Nc3ncc(C#N)c(Nc4ccccc4C(N)=O)n3)cc2)CC1 | 75.6 |
| CCOc1c(C)cc(C(F)(F)F)cc1CNCCCNc1cc(=O)c2ccccc2[nH]1 | 5.27 |
| O=C(NC1CCN(Cc2ccccc2)CC1)c1ccc(-c2nc3cc4ccccc4cc3[nH]2)s1 | 3.9 |
| O=C(NC1CC1c1ccccc1)N(CCCn1ccnc1)Cc1csc(-c2ccc(CNCc3ccccc3)cc2)n1 (centres undefined) | 1.52 |
| Cc1nn(-c2ccccc2)c2c1C(c1ccc(C(C)C)cc1)N1C(=N2)N(Cc2ccccc2)c2ccccc21 (centres undefined) | 4.28 |
| COc1ccc(C2C(C(=O)Nc3cc(Cl)c(OC)cc3OC)c3ccccc3C(=O)N2C)cc1 (centres undefined) | 0.28 |
| CNC(=O)c1c(NC(=O)c2cccs2)sc2c1CCCC2 | 1.2 |
| CC(C)OCCCNC(=O)c1nc(-c2cccc(C(F)(F)F)c2)sc1C(C)C | 3.62 |
| COc1cc(-c2nc(-c3ccccc3)c(-c3ccccc3)[nH]2)cc(OC)c1O | -0.19 |
| N#Cc1ccc(C2CCN(CC[C@H](N)Cc3ccc(Cl)s3)CC2)cc1 | 22.8 |
| CCOc1cc(C)ccc1C1CCN(CCCCNC(=O)c2ccc(-c3ccc(Cl)cn3)cc2)CC1 | 1.1 |
| CCCNCc1ccc(-c2ccc(CN(CCOC)C(=O)c3ccco3)cc2)nc1 | 0.5 |
